Source: PubChem BioAssay
Shown are actives, neighbours in structure and some others; about 7.5% of the full set was active somewhere.
Luc counter: Kinase-Glo luciferase inhibition (counter-screen) | 0.28% of 200,000 active | Kinase-Glo luciferase, ATP luminescence, 8 min | Q27757 | AID 1379 | Potency, µM (doses to about 38.3 µM), for inactives: top-dose activity change, negative = inhibition, hits mostly inhibitors; further: on the % scale 0 is the no-effect control and ±100 the full control effect; nearly all actives have a fitted effect of over 60% in size
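Substrate mix (final 50 mM imidazole pH 7.2, 50 mM KCl, 7 mM MgCl2, 10 uM ATP, 0.01% Tween 20, 0.05% BSA) plus pin-tool compound, then Kinase-Glo detection mix; 8 min ambient, luminescence read.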
NPC1 promoter act: activators of NPC1 promoter | Huh7 NPC1 promoter luciferase reporter, 24 h | Potency, µM (doses to about 9.22 µM), for inactives: top-dose activation, hits mostly activators | 2.4% of 320,000 active | AID 485313; further: % of control where 0% means no effect; nearly all actives have a fitted effect of over 60% in size
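Readout is luciferase luminescence, reflecting NPC1 promoter activation in stably transfected Huh7 cells after 24 h compound exposure at 37 °C in reduced-serum medium with 10% FBS.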
ELG1 genotoxic: genotoxicity induction in ELG1-luciferase HEK293T cells | AID 504466 | Potency, µM (highest dose often 46 µM), without a hit: at the top dose activity change, positive = activation, actives largely listed as activators | HEK293T ELG1-luciferase reporter, luminescence, 16 h | 1.3% of 330,000 active; further: % of control where 0% means no effect; nearly all actives have a fitted effect of over 60% in size
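DMSO vehicle served as control against compound-treated ELG1-luciferase HEK293T cells; exposure lasted 16 hr at 37 °C and 5% CO2, followed by ONE-Glo luminescence detection after 30 min.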
SMN2 splice up: enhancers of SMN2 splice variant expression; HEK293 SMN2-luciferase splicing reporter, luminescence, 30-36 h; Potency, µM (top dose mostly 46.1 µM), without a hit: at the highest dose activity change, positive = activation, hits mostly activators; 2.8% of 210,000 active; further: % of control where 0% means no effect; nearly all actives have a fitted effect of over 55% in size
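qHTS luciferase splicing reporter: luminescence rises when SMN2 exon 7 is included in transfected HEK293 cells. Compound exposure lasted 30-36 h at 37C, with 4.5 mM final sodium butyrate as control, followed by a ONE-Glo read.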
Rab9 prom act: activators of Rab9 promoter | 2.8% of 320,000 active | Huh7 Rab9 promoter-luciferase reporter, luminescence, 24 h | Potency, µM (doses to about 9.22 µM), for inactives: at the highest dose activation, negative = inhibition, most hits filed as activators; further: % of control where 0% means no effect; nearly all actives have a fitted effect of over 60% in size
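Using Huh7 cells stably transfected with Rab9 promoter–luciferase, compounds were incubated 24 h at 37 °C, 5% CO2; luciferase luminescence was read 10 min after reagent addition.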
FLuc counter: counter-screen for miR-21 project: firefly luciferase inhibitors or activators; P08659; purified FLuc, Km substrates, luminescence inhibition; Potency, µM (series often up to 57.5 µM), for the others: top-dose activity change, negative = inhibition, actives largely listed as inhibitors; 6.9% of 360,000 active; AID 588342;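 further: plate controls were vehicle for no effect and reference inhibitor for full effect; nearly all actives have a fitted effect of over 55% in size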
Target sequence (P08659 whole entry, looked up): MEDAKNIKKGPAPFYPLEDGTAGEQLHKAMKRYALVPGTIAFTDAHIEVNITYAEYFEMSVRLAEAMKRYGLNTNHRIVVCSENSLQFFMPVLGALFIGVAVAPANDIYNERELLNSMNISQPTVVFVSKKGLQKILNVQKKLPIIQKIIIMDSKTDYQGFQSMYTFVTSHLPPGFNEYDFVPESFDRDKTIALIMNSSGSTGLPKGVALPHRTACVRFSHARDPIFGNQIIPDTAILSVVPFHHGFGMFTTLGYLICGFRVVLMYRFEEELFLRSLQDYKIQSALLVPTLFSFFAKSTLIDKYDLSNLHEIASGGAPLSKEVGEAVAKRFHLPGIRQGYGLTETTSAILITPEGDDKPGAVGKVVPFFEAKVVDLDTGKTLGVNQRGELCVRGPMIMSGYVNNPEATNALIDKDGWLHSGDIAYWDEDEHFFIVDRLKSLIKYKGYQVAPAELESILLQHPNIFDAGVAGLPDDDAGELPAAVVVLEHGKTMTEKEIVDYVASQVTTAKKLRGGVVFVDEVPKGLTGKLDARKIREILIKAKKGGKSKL
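Purified P. pyralis luciferase (10nM final) with 10uM D-luciferin and 10uM ATP (Km levels) in 50mM Tris acetate pH 7.5, 10mM Mg acetate, 0.01% Tween-20, 0.05% BSA; qHTS 6-point titration, ~60 µM downward; luminescence read.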
Active calls of the source: *; ? = inconclusive; . = not tested or not shown; [ ] = another dose, or the depositor's remark. The call rests on the fitted dose curve; in most records, active means well fitted curve in the direction sought with a large enough effect; inconclusive means small, poorly fitted or top-dose-only effect, or another doubt; inactive means no such curve, though single readings can be large; an effect the other way counts as inactive or inconclusive. Potency means the concentration at half of the fitted maximal effect.

SMILES	Luc counter	NPC1 promoter act	ELG1 genotoxic	SMN2 splice up	Rab9 prom act	FLuc counter
Cc1cnc(C(=O)Nc2cc(F)ccc2C)cn1	-4.8%	-0.4%	3.5%	-3.4%	11.9%	-17.5%
CC(=O)Nc1ccc(NC(=O)COc2cc(O)c3c(c2)OC(C)(C)CC3=O)cc1	.	10.8%	10.2%	.	1.8%	21.3µM*
CC(Oc1ccccc1)C(=O)Nc1nnc2n1CCS2 (stereo not drawn)	.	.	.	.	.	-3.6%
Cc1cccc(Oc2ccc(NC(=O)c3ccccc3C(=O)O)cc2)c1	.	2.1%	5.5%	.	-4.7%	21.3µM*
O=Nc1c(-c2c(O)[nH]c3ccccc23)[nH]c2ccccc12	-24.7%	4.61µM*	.	12.6µM*	?	.
CC(C)Oc1ccc(Nc2ncnc3ccccc23)cc1	-4.1%	3.55µM*	?	12.6µM*	3.16µM*	16.9µM*
COc1cc(C(=O)Nc2nc(N)n(-c3ccccc3)n2)cc(OC)c1OC	-6.1%	2.8%	16.0%	?	17.4%	3.5%
Cc1c(OCC(=O)Nc2cccnc2)ccc2c3c(c(=O)oc12)CCC3	.	29.9%	12.8%	.	28.0%	19µM*
COc1ccc2c(c1)O[C@H](c1ccc3c(c1)OCO3)[C@@H](OC(=O)NCCOc1ccccc1)C2=O	-0.5%	.	.	6.5%	.	.
Nc1nc2nc(-c3ccccc3)cc(=O)n2[nH]1	-5.7%	0.1%	-6.7%	0.1%	17.2%	12µM*
Cc1cccc(N2CCN(C(=O)CCS(=O)(=O)c3ccc4c(c3)CC(=O)N4C)CC2C)c1 (stereo not drawn)	.	.	.	.	.	3.8%
Cc1cc(C(=O)N/N=C/c2ccncc2)c(C)o1	.	-3.0%	0.0%	.	0.7%	?
CN1CCc2c(sc(/N=C/c3c[nH]c4ccccc34)c2C(N)=O)C1	.	12.5%	-12.1%	.	-1.5%	?
Cc1cccc(OCC(=O)O/N=C(\N)c2ccccn2)c1	-4.0%	26.7%	?	?	13.5%	16.9µM*
COc1cccc(C(=O)Nc2sc3c(c2C(=O)O)CCCC3)c1	.	5.2%	-1.0%	.	11.7%	21.3µM*
CCOc1ccc(Br)cc1C(=O)N/N=C/c1cccc(C)n1	.	1.0%	1.0%	.	-2.1%	2.3%
Cc1ccc(C2Nc3ccccc3-c3nc4ccccc4n32)o1 (stereo not drawn)	-7.1%	?	?	11.2µM*	?	10.7µM*
Cc1ccc(NC(=O)N(C)c2ccccc2)cc1	.	23.6%	8.0%	.	26.0%	?
c1ccc2c(c1)CC(N1CCN(c3cccc4c3OCCO4)CC1)C2	-4.8%	-11.4%[46.1 µM]	.	-26.9%	-22.6%[46.1 µM]	.
Cc1c(C(=O)OCCOc2ccccc2)[nH]c2c1C(=O)CCC2	-3.9%	4.47µM*	?	3.55µM*	?	0.953µM*
Cc1[nH]c2ccccc2c1-c1nc2ccccc2[nH]1	-1.9%	23.6%	?	16.0%	13.3%	26.9µM*
O=C(c1ccc(F)cc1)n1nc(-c2cccnc2)nc1NCc1ccccc1	.	.	.	13.0%	.	-3.2%
CCOC(=O)CSc1nnc(-c2ccccc2)c(-c2ccccc2)n1	.	-4.0%	-2.0%	.	-0.8%	-2.7%
Cc1cccc(NC(=S)NC(=O)c2ccc(-c3ccccc3)cc2)n1	.	2.82µM*	?	.	2.24µM*	10.7µM*
COC(=O)c1ccccc1NC(=O)C1(c2cccs2)CCOCC1	.	.	.	.	.	2.9%
O=C(Nc1cnc2ccccn2c1=O)c1ccc(Cl)cc1	-2.5%	3.55µM*	?	35.5µM*	2.24µM*	15.1µM*
O=c1c2ccccc2oc2ccccc12	-11.7%	.	.	?	.	.
COCCn1c(C)cc(O)c(C(c2ccc(F)cc2)N2CCN(c3ccccc3)CC2)c1=O (stereo not drawn)	.	.	.	.	.	-0.2%
